Assay outcomes deposited in PubChem by National Center for Advancing Translational Sciences (NCATS).
Pf growth 48h: P. falciparum growth inhibition at 48 hours (one generation) | Potency, µM (series often up to 28.7 µM), inactives show top-dose activity change, negative = inhibition, usual class: inhibitors | P. falciparum luciferase growth in erythrocytes, 48 h | 310,000 compounds, 5.9% hits; further: on the % scale 0 is the no-effect control and ±100 the full control effect
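Growth was read as firefly luciferase luminescence after a 48 h, 37 C, 5% CO2 exposure of compounds to reporter-bearing P. falciparum cultures (0.1% parasitemia, 2% hematocrit final) in Albumax-supplemented RPMI 1640.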
SARS PLP yeast: inhibitors of SARS-CoV papain-like protease in yeast. S. cerevisiae expressing SARS-CoV PLpro, growth rescue. Potency, µM (titrated, usually from 32.9 µM), without a hit: at the highest dose activity, positive = growth rescue, most hits filed as activators. 330,000 compounds, 0.19% hits. AID 485353; calls by dose curve; further: 0% is about no effect; nearly all actives have a fitted effect of over 55% in size
Pf growth 96h: P. falciparum growth inhibition at 96 hours. P. falciparum luciferase reporter growth, 96 h. AID 504834. 320,000 compounds, 6.9% hits. Potency, µM (doses to about 28.7 µM), inactives show at the highest dose activity change, negative = inhibition, usual class: inhibitors; further: on the % scale 0 is the no-effect control and ±100 the full control effect
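Two parasite generations (96 h, 37 C, 5% CO2) of compound exposure in infected erythrocytes (0.05% parasitemia, 2% hematocrit). Luciferase-reporter P. falciparum; decreased luminescence indicates inhibited growth, aimed at apicoplast-acting delayed death.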
Sm TGR block: inhibitors of Schistosoma mansoni thioredoxin glutathione reductase; Potency, µM (titrated, usually from 114 µM), for inactives: at the top dose activity change, negative = inhibition, usual class: inhibitors; Q962Y6; purified TGR, DTNB reduction, TNB absorbance 405 nm; 360,000 compounds, 3% hits; AID 485364; further: on the % scale 0 is the no-effect control and ±100 the full control effect; nearly all actives have a fitted effect of over 60% in size
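TGR 20 nM + NADPH 100 uM (dispensed conc.), cpd preinc 15 min RT; start with NADPH (500 uM addition) then DTNB (15 mM addition). Kinetic TNB absorbance, 405 nm filter. Four-parameter Hill fit across titration.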
* marks the source's active call; other numbers are inactive results; ? = inconclusive; / = no result shown; [ ] = remark or other dose. This is a sample that favours compounds with a hit; in the whole collection about 12% have one here. Unless noted, the call rests on the fitted dose curve; in most records, active means well fitted curve in the direction sought with a large enough effect; inconclusive means small, poorly fitted or top-dose-only effect, or another doubt; inactive means no such curve, though single readings can be large; an effect the other way counts as inactive or inconclusive. Potency means the concentration at half of the fitted maximal effect.

SMILES	Pf growth 48h	SARS PLP yeast	Pf growth 96h	Sm TGR block
COc1cccc(CNC(=O)Nc2ccc3c(c2)N(C)C(=O)c2ccccc2S3)c1	/	/	/	-25%
CCOc1cccc(=O)c2c(C)n(CC(=O)c3ccccc3)c(C)c12	8.3µM*	0%	44%	-28%
Cc1ccc(S(=O)(=O)NC(CC(C)C)C(=O)Nc2nccs2)cc1 (centres undefined)	?	-5%	/	-10%
Cc1ccc(S(=O)(=O)N2CCOCC2)cc1C(=O)Nc1nc(-c2cccnc2)cs1	9.3µM*	-4%	-9%	-10%
O=C(O)c1ccccc1Nc1ccccc1C(=O)O	-5%	3%	25%	2%
Fc1ccc(CN(Cc2ccccc2)C(c2cccs2)c2nnnn2C2CCCCC2)cc1 (centres undefined)	?	0%	/	-6%
CCc1cccc(NC(=O)CCc2c(C)nn(-c3ccc(N4CCOCC4)nn3)c2C)c1	?	1%	4%	-11%
CC1(C)C2CC=C(/C=N/NC(=O)c3ccccc3O)C1C2 (centres undefined)	-20%	12%	-24%	-14%
OC(c1ccccc1)(c1ccccc1)c1ccn[nH]1	?	4%	52%	-5%
COc1ccc(C)cc1Nc1n[n+](-c2ccccc2)c(-c2ccc(C(=O)O)cc2)s1	18%	0%	2.3µM*	-20%
COc1cc(C(=S)N2CCOCC2)ccc1OC(=O)c1cc([N+](=O)[O-])c(C)c([N+](=O)[O-])c1	-1%	16%	1.7µM*	-13%
CCN(Cc1ccccc1)S(=O)(=O)c1cc(C(=O)NC2CCCCCC2)ccc1OC	?	5%	?	-1%
O=C(C[n+]1cc(-c2ccc(F)cc2)n2c1CCC2)Nc1nc(-c2ccc(F)cc2)cs1	?	-2%	?	-8%
O=C(N/N=C/c1cc(Br)cc(Br)c1O)c1cccc(N2CCCC2=O)c1	75%	2%	10µM*	-14%
CN(C)c1cc[n+](CC(=O)c2ccc(-c3ccccc3)cc2)cc1	4.7µM*	-9%	?	?
COc1ccc(CCNC(=O)CSc2ccc3ccccc3c2)cc1OC	-18%	-1%	?	-17%
CCOC(=O)C1=C(CNCc2ccccc2)NC(=O)NC1c1ccc(C)cc1 (centres undefined)	/	/	/	-27%
C=CCn1c(SCC(=O)c2ccc(OC)cc2)nnc1-c1ccc2c(c1)OCO2	-9%	3%	?	-3%
Cc1[nH][nH]c(=O)c1C(c1ccccc1[N+](=O)[O-])C(C#N)C#N (centres undefined)	-5%	-1%	13µM*	?
CC1CCN(C(=S)c2cn(Cc3ccc(F)cc3)c3ccccc23)CC1	?	-5%	?	2%
O=C(CSc1nc2cc(Cl)ccc2c(=O)n1Cc1ccco1)Nc1ccc(S(=O)(=O)N2CCOCC2)cc1	?	9%	10µM*	-3%
CCOC(=O)C1CCCN(c2ncnc3c2[nH]c2cccc(OC)c23)C1 (centres undefined)	12µM*	-1%	/	6%
CSc1nc(Cl)c(Cc2ccc(OCC(C)C)cc2)c(N2CCOCC2)n1	?	-22%	?	-2%
CCOC(=O)c1c(CN2CCC(C)CC2)n(C)c2cc(Br)c(OC)cc12	?	2%	?	17%
COc1ccc(C2=NNC(c3cccnc3)=Nc3ccccc32)cc1	-15%	1%	6.6µM*	/
SMILES	Pf growth 48h	SARS PLP yeast	Pf growth 96h	Sm TGR block
CC1CCC2(CC1)NC(=O)N(CC(=O)NCc1ccc(F)cc1)C2=O (centres undefined)	-15%	6%	?	-7%
O=C(NC1CCCCC1)C(c1ccccc1)N1CCCC1 (centres undefined)	5%	7%	90%	1%
CCOc1ccc(-n2c(=O)c3c(C)c(C(=O)N(C)C)sc3n(Cc3cc(C)ccc3C)c2=O)cc1	/	/	/	2%
COc1ccc(CNC(=O)c2cncc(Br)c2)cc1	64%	-5%	19%	-3%
CC(=O)Nc1ccc(-c2csc(N/N=C\c3ccncc3)n2)cc1	?	1%	?	?
COc1ccc(C(F)(F)F)cc1NC(=O)c1nc2nc(C)cc(C(F)F)n2n1	3.7µM*	-1%	?	3%
CCC1(C)NC(=O)N(CC(=O)Nc2cc(C)on2)C1=O (centres undefined)	/	-4%	/	/
CCN(CC)S(=O)(=O)c1ccc2oc(C(=O)NC3CCCc4ccccc43)c(C)c2c1 (centres undefined)	5.2µM*	-8%	/	-19%
CCN(CC)CCNC(=O)c1cccc(NC(=O)C(=O)c2cc(Br)ccc2NC(C)=O)c1	10µM*	1%	?	-5%
COc1ccccc1-c1nnc(C2CCN(C(=O)c3cccc(Cl)c3)CC2)o1	/	/	/	-5%
Cc1ccc(C[n+]2cccc(-c3ccccc3)c2)c(C)c1	0.93µM*	2%	0.33µM*	-3%
CCCCNS(=O)(=O)c1ccc(OCC(=O)N2CCN(Cc3ccc4c(c3)OCO4)CC2)cc1	?	4%	10µM*	5%
COCCCNC(=O)c1cc2n(n1)CCCN(Cc1ccc(C)cc1)C2=O	/	/	/	4%
CCOc1ccc(CCNC(=O)c2cc3c(s2)-c2ccccc2OC3)cc1OCC	/	/	/	4%
CCCc1cc(C(=O)Cc2ccc(C(=O)OCC)o2)c(O)cc1O	12µM*	-26%	12µM*	-55%
C=CCc1ccccc1OCC(O)CN1CCN(c2ccc(C)cc2)CC1 (centres undefined)	?	-14%	9.3µM*	-2%
Cc1c(Cl)cccc1-n1c(SCC(=O)NCc2ccccc2)nc2n[nH]c(C)c2c1=N	/	/	/	-4%
COC(=O)c1ccc2[nH]c3cccc(/C(=C/c4ccccc4)c4ccccc4)c3c2c1	?	-4%	3.7µM*	-21%
CCN1/C(=C/c2ccc3cc(C)cc(C)c3[n+]2CC)Sc2cc(C)ccc21	12µM*	-25%	2%	-18%
Cc1ccc2c(c1)N(C(=O)Nc1cccc3c1CCCC3)CCO2	/	/	/	-3%
COc1ccc(-c2nc(CSCC(=O)NC3CCCc4ccccc43)c(C)o2)cc1OC (centres undefined)	/	-18%	8.3µM*	0%
CCOc1ccc2[nH]c(=O)c(C(c3nnnn3CC3CCCO3)N3CCc4ccccc4C3)cc2c1 (centres undefined)	10µM*	?	-14%	?
CCN(CC(=O)Nc1c(F)cccc1F)C(=O)CSc1nc(C)cc(C)n1	6%	-2%	17%	6%
c1ccc(CNc2nc(NCc3ccccc3)c3ccccc3n2)cc1	1.2µM*	-1%	0.74µM*	13%
CCN(CC)CCCn1c2c(c(SCC(=O)Nc3nc(C)cs3)nc1=O)CCC2	0%	-6%	-2%	-2%
SMILES	Pf growth 48h	SARS PLP yeast	Pf growth 96h	Sm TGR block
COc1ccc(NC2c3ccccc3C(=O)N2c2ccccn2)cc1Cl (centres undefined)	/	25%	8.3µM*	0%
CCOc1ccc(NC(=O)c2ccc3c(c2)OCCO3)cc1S(=O)(=O)N(CC)CC	13µM*	-1%	13µM*	4%
COC(=O)C1=C(c2cccc(C#N)c2)C[C@@H]2CC[C@H]1N2C(=O)NCc1cc(C)oc1C(F)(F)F	12µM*	3%	?	-7%
COc1ccc(C2c3c(n(C)c4ccccc34)C(=O)N2CC(=O)Nc2cccc(F)c2)cc1 (centres undefined)	/	/	/	-4%
O=C(NC1CCCC1)C(c1ccc(Cl)cc1)N1CCc2ccccc21 (centres undefined)	/	4%	5.9µM*	0%
COc1ccc(NC(=S)Nc2cc(C)[nH]n2)cc1Cl	53%	1%	116%	?
O=C(Nc1nc(-c2ccccn2)cs1)c1ccc(F)c(S(=O)(=O)N2CCOCC2)c1	1.5µM*	1%	0.83µM*	-6%
C/C=C(\C)C(=O)OC1C(C)=C2C(C1OC(=O)CCCCC)C(C)(OC(C)=O)CC(OC(=O)CCC)C1(O)C2OC(=O)C1(C)O (centres undefined)	4.1µM*	1%	2.9µM*	?
COC(=O)C1=C(c2ccc(F)cc2OCc2ccccc2)C[C@@H]2CC[C@H]1N2C(=O)NCc1cccc(F)c1	2.3µM*	7%	?	-1%
COc1ccc(C2C(C#N)=C(N)OC(C(C)(C)C)=C2C#N)cc1OC (centres undefined)	-17%	0%	-10%	-25%
COc1ccccc1N1CCN(C(c2cccs2)C(C)NS(=O)(=O)c2ccccc2)CC1 (centres undefined)	?	0%	7.4µM*	4%
